Test [1] in a line: A CellTox Green Cytotoxicity Assay to monitor cytotoxicity in HEK293 cells - 8 hour (AID 1224884). Further: nearly all actives have a fitted effect of over 35% in size. A digest of the protocol: (§1)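 Homogeneous no-lysis format: HEK293 cell suspension mixed with CellTox Green reagent, seeded, incubated 5 h at 37 C/5% CO2, then dosed by pintool with compound in DMSO.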
Test [2] can be described thus: qHTS RealTime-Glo MT Cell Viability Assay in HepG2 cells - 16 hour (AID 1224885). Further: nearly all actives have a fitted effect of over 50% in size. A digest of the protocol: (§2)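 Tox21 10K library screened in qHTS format on HepG2 cells carrying RealTime-Glo reagents. Compounds were added after a 5 h preincubation, and the luminescent signal from continuous culture was measured repeatedly during 40 h treatment.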
In general terms: Quantitative high-throughput screening tests each substance at several concentrations.

A short description of test [3]: qHTS RealTime-Glo MT Cell Viability Assay in HEK293 cells - 24 hour (AID 1224886). Further: nearly all actives have a fitted effect of over 50% in size. Further: potency means the concentration at half of the fitted maximal effect. Summed up:
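Luminescence generated by NanoLuc from substrate produced by living HEK293 cells served as the viability signal. Each value reflects the reading at its stated time point during continuous 40 h compound exposure at 37 C.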

Test [4] can be described thus: qHTS RealTime-Glo MT Cell Viability Assay in HEK293 cells - 8 hour (AID 1224887). Further: top concentration of the series differs between compounds; nearly all actives have a fitted effect of over 50% in size. Summed up:
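Measured as luminescence from the same continuously cultured HEK293 wells at successive time points (0, 8, 16, 24, 32, 40 h) after compound addition. Reagent present from seeding; dosing at 5 h; incubation 37 C.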

Test [5] can be described thus: A CellTox Green Cytotoxicity Assay to monitor cytotoxicity in HEK293 cells - 16 hour (AID 1224888). Further: nearly all actives have a fitted effect of over 35% in size. A digest of the protocol: as §1
Test [6] in a line: qHTS RealTime-Glo MT Cell Viability Assay in HepG2 cells - 0 hour (AID 1224889). Further: nearly all actives have a fitted effect of over 50% in size. Summed up:
as §2

Test [7] is described as follows: A CellTox Green Cytotoxicity Assay to monitor cytotoxicity in HepG2 cells - 8 hour (AID 1224890). Further: nearly all actives have a fitted effect of over 45% in size. Summed up: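 Fluorescent DNA-binding dye, 600 HepG2 cells/well, 5 h preincubation then compound in DMSO; same plates read at 0–40 h, 37 C.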
Test [8] is described as follows: qHTS assay to identify small molecule antagonists of the estrogen receptor alpha (ER-alpha) signaling pathway using the BG1 cell line in the presence of 0.1 nM 17-beta-estradiol - cell viability counter screen (AID 1259241). Further: nearly all actives have a fitted effect of over 40% in size. A digest of the protocol:
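Viability in VM7Luc4E2 cells after 22 hr compound exposure under 0.1 nM 17beta-estradiol stimulation, by CellTiter-Fluor.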

A short description of test [9]: qHTS assay to identify small molecule antagonists of the androgen receptor (AR) signaling pathway using the MDA cell line in the presence of 0.5 nM R1881 - cell viability counter screen (AID 1259242). Further: nearly all actives have a fitted effect of over 45% in size. A digest of the protocol:
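Human breast carcinoma MDA-kb2 cells, cultured without CO2, receive compounds alongside 0.5 nM (final) R1881 agonist. After 16 hr at 37C, viability is taken as live-cell protease signal.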

The nature of test [10]: qHTS assay to identify small molecule phospholipidosis (PLD) inducers (AID 1259344; active means well fitted curve in the direction sought with a large enough effect; an effect the other way counts as inactive or inconclusive). A digest of the protocol: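 Cells (HepG2, 900 per well) attach for 4 h, receive LipidTOX Red and compound together, incubate 24 h at 37 C, are fixed 30 min with paraformaldehyde/Hoechst, then imaged at one site per well.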
Test [11] is described as follows: qHTS assay to identify small molecule HDAC inhibitors (AID 1259364).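 Further: wild-type HCT-116 cells with endogenous class I/II HDAC activity; top concentration of the series differs between compounds; nearly all actives have a fitted effect of over 45% in size.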 Summed up:
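After a 2 hr compound incubation (37C, 5% CO2), HCT-116 cells seeded at 1,500/well the day before received HDAC-Glo reagent; signal read as luminescence after 30 min at room temperature.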

Test [12] is described as follows: qHTS assay to identify small molecule HDAC inhibitors - cell viability counter screen (AID 1259365). A digest of the protocol: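 Cytotoxicity was gauged in wild-type HCT-116 cells after a brief 2hr treatment with DMSO-dissolved compounds at 37C and 5% CO2, using CellTiter-Glo luminescence developed for 30min at room temperature.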
The nature of test [13]: qHTS assay to identify small molecule antagonists of the sonic hedgehog signaling (Shh) pathway - cell viability counter screen (AID 1259367). Further: nearly all actives have a fitted effect of over 55% in size. Further: potency means the concentration at half of the fitted maximal effect. Summed up:
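Cytotoxicity was assessed in parallel with Shh reporter activity by measuring live-cell protease fluorescence (CellTiter-Fluor) in NIH/3T3 cells stably carrying Gli1-Luc, treated with compound under conditioned medium stimulation for 23 hr plus 1 hr reagent incubation.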

Test [14] can be described thus: qHTS assay to identify small molecule agonists of the sonic hedgehog signaling (Shh) pathway (AID 1259368; calls by dose curve;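 further: NIH/3T3-derived 3T3Gli1-Luc cells carrying a stable Gli1-driven firefly luciferase reporter; series mostly up to about 92 µM; nearly all actives have a fitted effect of over 15% in size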). Summed up: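 Stable NIH/3T3 Gli1-Luc reporter clone; 24 hr cpd exposure after a 4 hr settling period; luminescence endpoint.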
The target in test [15] is Estrogen receptor beta (Homo sapiens) (UniProt Q92731). Nature of the test: qHTS assay to identify small molecule agonists of the estrogen receptor beta (ER-beta) signaling pathway (AID 1259377; active means well fitted activation curve with a large enough effect in the signal ratio in the repeat runs, not every such curve was filed as active; the % refers to the signal ratio). Summed up:
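Measured by fluorescence intensity from a B/G FRET beta-lactamase substrate (2 h, room temperature) in ER-beta-UAS-bla HEK293T cells treated with DMSO-dissolved compounds for 16 hr at 37C and 5% CO2.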

Test [16] shares this target. Nature of the test: qHTS assay to identify small molecule antagonists of the estrogen receptor beta (ER-beta) signaling pathway (AID 1259378; active means well fitted inhibition curve with a large enough effect in the signal ratio in the repeat runs, not every such curve was filed as active; the % refers to the signal ratio). Summed up:
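ER-beta-UAS-bla HEK293T (GripTite) cells in 2% charcoal-stripped FBS medium were preincubated 6 hr at 37C, dosed with compound, then stimulated with 1 nM E2 (final) for 16 hr; beta-lactamase reporter read by B/G FRET fluorescence after 2 hr substrate loading.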

The target in test [17] is Androgen receptor (Homo sapiens) (UniProt P10275). Kind of test: qHTS assay to identify small molecule antagonists of the androgen receptor (AR) signaling pathway using the MDA cell line in the presence of 0.5 nM R1881 (AID 1259243). Further: nearly all actives have a fitted effect of over 50% in size. Further: potency means the concentration at half of the fitted maximal effect. Summed up:
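Cells: MDA-kb2 (MMTV-luc). Stimulus: 0.5 nM R1881. Time: 16 hr, 37C, no CO2. Detection: ONE-Glo luminescence after 30 min at RT.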

Test [18] is described as follows: qHTS assay to identify small molecule agonists of the sonic hedgehog signaling (Shh) pathway - cell viability counter screen (AID 1259366). Further: nearly all actives have a fitted effect of over 50% in size. A digest of the protocol:
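Stable Gli1-Luc NIH/3T3 clone, 2,000 cells/well. Compound exposure 24hr at 37C. Read-out: CellTiter-Fluor fluorescence.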

Test [19] is described as follows: qHTS assay to identify small molecule antagonists of the sonic hedgehog signaling (Shh) pathway (AID 1259369; calls by dose curve; further: nearly all actives have a fitted effect of over 45% in size). Summed up:
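Gli1 transcriptional reporter (firefly Luc) in NIH/3T3 background, conditioned-medium activated. 24hr exposure, luminescence endpoint.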

The target of test [20] is Estrogen receptor (Homo sapiens) (UniProt P03372). Kind of test: qHTS assay to identify small molecule antagonists of the estrogen receptor alpha (ER-alpha) signaling pathway using the BG1 cell line in the presence of 0.1 nM 17-beta-estradiol (AID 1259244). Further: nearly all actives have a fitted effect of over 50% in size. Summed up:
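Seeding of stripped-serum-adapted VM7Luc4E2 cells, 24 h attachment, compound transfer, then 0.1 nM final 17beta-estradiol; after 22 h incubation, ONE-Glo reagent and luminescence reading.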

The structures appear in SMILES notation. A number with no mark means an inactive call. Inconclusive results are not listed. The source made the active and inactive calls. Unless noted, the call rests on the fitted dose curve; in most records, active means well fitted curve in the direction sought with a large enough effect in the repeat runs; inconclusive means weak or mixed curves; inactive means no such curve, though single readings can be large; an effect the other way counts as inactive or inconclusive.

Chain of Estrogen receptor (Homo sapiens) (P03372 whole entry, looked up): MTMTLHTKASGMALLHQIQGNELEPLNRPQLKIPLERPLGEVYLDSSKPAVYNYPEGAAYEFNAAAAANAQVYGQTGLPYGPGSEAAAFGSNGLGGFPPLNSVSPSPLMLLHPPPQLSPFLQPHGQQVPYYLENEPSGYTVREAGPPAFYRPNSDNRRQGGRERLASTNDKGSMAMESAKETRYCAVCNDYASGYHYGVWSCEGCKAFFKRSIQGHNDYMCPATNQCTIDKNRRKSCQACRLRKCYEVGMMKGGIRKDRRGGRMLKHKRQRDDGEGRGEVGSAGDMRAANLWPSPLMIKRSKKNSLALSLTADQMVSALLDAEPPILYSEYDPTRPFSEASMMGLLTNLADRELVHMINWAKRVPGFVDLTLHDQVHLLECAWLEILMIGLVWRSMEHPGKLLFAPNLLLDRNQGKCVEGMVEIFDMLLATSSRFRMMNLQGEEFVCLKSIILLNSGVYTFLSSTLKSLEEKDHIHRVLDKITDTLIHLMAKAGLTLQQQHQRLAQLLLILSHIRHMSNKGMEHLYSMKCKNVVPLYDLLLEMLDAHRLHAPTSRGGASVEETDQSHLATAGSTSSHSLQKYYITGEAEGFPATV
Chain of Estrogen receptor beta (Homo sapiens) (Q92731 whole entry, looked up): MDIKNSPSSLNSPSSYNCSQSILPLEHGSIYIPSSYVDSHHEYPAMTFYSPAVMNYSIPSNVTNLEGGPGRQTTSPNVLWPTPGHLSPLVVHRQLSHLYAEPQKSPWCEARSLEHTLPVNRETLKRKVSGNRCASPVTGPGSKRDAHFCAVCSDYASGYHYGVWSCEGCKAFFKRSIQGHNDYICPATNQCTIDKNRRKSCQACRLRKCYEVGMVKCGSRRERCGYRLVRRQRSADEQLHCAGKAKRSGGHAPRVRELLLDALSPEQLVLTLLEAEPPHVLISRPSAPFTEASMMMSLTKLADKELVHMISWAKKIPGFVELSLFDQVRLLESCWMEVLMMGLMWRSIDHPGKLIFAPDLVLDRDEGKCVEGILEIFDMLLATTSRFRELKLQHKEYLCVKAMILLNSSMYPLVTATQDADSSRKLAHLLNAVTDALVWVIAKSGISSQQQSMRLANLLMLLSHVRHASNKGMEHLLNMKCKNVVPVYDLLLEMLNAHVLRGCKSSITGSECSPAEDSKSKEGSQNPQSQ
Chain of Androgen receptor (Homo sapiens) (P10275 whole entry, looked up): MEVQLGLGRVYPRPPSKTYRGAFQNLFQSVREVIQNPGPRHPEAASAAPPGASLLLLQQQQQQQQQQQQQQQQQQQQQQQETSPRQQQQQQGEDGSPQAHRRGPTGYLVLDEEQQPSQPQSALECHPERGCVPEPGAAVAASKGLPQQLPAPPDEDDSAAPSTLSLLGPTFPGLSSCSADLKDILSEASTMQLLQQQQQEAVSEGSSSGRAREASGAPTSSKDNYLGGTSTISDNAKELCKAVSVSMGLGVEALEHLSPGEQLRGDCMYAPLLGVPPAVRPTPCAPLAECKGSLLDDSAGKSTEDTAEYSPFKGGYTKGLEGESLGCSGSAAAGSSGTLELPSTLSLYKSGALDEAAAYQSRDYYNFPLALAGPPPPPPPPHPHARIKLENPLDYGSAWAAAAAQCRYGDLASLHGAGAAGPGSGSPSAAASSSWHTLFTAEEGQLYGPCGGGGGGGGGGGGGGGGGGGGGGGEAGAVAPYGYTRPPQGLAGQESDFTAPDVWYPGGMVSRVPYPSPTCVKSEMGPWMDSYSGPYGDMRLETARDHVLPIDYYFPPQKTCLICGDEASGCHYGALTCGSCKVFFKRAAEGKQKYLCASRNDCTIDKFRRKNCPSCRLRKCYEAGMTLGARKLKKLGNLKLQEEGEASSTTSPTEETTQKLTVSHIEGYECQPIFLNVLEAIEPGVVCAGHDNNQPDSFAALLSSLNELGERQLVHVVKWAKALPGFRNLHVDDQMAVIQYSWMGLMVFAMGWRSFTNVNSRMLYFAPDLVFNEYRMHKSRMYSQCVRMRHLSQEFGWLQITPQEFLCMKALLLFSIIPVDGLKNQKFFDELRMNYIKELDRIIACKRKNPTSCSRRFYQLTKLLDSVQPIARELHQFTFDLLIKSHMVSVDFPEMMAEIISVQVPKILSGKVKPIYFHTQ

For `COc1cc([C@@H]2c3cc4c(cc3[C@@H](O[C@@H]3O[C@@H]5CO[C@@H](C)O[C@H]5[C@H](O)[C@H]3O)[C@H]3COC(=O)[C@H]23)OCO4)cc(OC)c1O`, the Potency result in [1], in test [2], in [4], in test [5], in [6] and in [7] was “inactive” each time. Besides, the Potency result in [8], in [9], in test [10], in test [11], in test [12] and in [14] was “inactive” in each case. The Potency entry in test [16] was “inactive”. In addition, the results for the Potency in test [3] and in test [13] were 1.08 µM (active) and 60.4 µM (active), respectively. Besides, the outcome in test [15] was inactive.
As for `CC1CCC(C(C)(C)O)CC1` (centres undefined), the Potency result in test [1], in test [2], in test [3], in test [4], in test [5] and in test [6] was “inactive” throughout. Further, the Potency entry in test [7], in test [8], in [9], in [17], in test [11] and in test [12] was “inactive” in each case. Also, the Potency result in test [18], in test [13], in test [14] and in test [19] was “inactive” in each case.
For `CCC(O)CO` (centres undefined), the Potency entry in test [1], in test [2], in [3], in [4], in test [5] and in test [6] was “inactive” in each case. The Potency result in test [7], in test [8], in test [9], in test [17], in test [20] and in test [11] was “inactive” each time. Moreover, the Potency entry in [18], in test [13], in test [14], in [19] and in test [16] was “inactive” each time. The compound was called inactive in test [15].
Consider `Nc1ccc(Cl)c([N+](=O)[O-])c1`, for which the Potency entry in test [1], in test [2], in test [4], in test [5], in test [6] and in [7] was “inactive” in each case. Besides, the Potency entry in [8], in test [9], in test [11], in test [12] and in test [14] was “inactive” in each case. Further, the Potency in test [17] was 24.3 µM (active).
On to `CC(c1cc(C(C)(C)C)cc(C(C)(C)C)c1O)c1cc(C(C)(C)C)cc(C(C)(C)C)c1O`, for which the Potency entry in [1], in test [2], in test [4], in [5], in [6] and in [7] was “inactive” in each case. The Potency result in test [8], in [9], in test [20], in test [11], in test [12] and in [18] was “inactive” throughout. For the same compound, the Potency entry in [13], in test [14], in test [19] and in test [16] was “inactive” in each case. Besides, in test [15], the outcome was inactive.
For the compound `NC(=O)c1ccccc1Cl`, the Potency result in test [1], in test [2], in test [3], in test [5], in [6] and in test [7] was “inactive” throughout. Moreover, the Potency result in [8], in test [9], in test [20], in test [11], in [12] and in test [18] was “inactive” throughout. In addition, the Potency result in [13], in test [14], in test [19] and in [16] was “inactive” throughout. In addition, the compound was classed as inactive in test [15].
Take `Clc1ccc2c(Cl)ccnc2c1`: the Potency entry in test [1], in test [2], in test [4], in [5], in [6] and in test [7] was “inactive” each time. Also, the Potency entry in test [8], in test [9], in [17], in test [20], in test [11] and in [12] was “inactive” each time. Also, the Potency entry in test [18], in test [13], in test [14], in test [19] and in [16] was “inactive” in each case. Moreover, the compound was classed as inactive in [15].
